Compound activity: PubChem, National Center for Advancing Translational Sciences (NCATS)
Hits are enriched below; roughly 3.3% of the tested compounds scored in any of these assays.
Sm TGR inh – inhibitors of Schistosoma mansoni thioredoxin glutathione reductase; purified TGR, DTNB reduction, TNB absorbance 405 nm; hit rate 3% among 360,000; Potency, µM (series often up to 114 µM), for inactives: at the highest dose activity change, negative = inhibition, hits mostly inhibitors; Q962Y6; note: nearly all actives have a fitted effect of over 60% in size
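TGR 20 nM + NADPH 100 uM (dispensed conc.), cpd preinc 15 min RT; start with NADPH (500 uM addition) then DTNB (15 mM addition). Kinetic TNB absorbance, 405 nm filter. Four-parameter Hill fit across titration.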
AmpC no deterg – blocks E. coli AmpC beta-lactamase in detergent-free assay; hit rate 0.52% among 330,000; Potency, µM (titrated, usually from 57.1 µM), inactives show at the highest dose activity change, negative = inhibition, most hits filed as inhibitors; AmpC nitrocefin hydrolysis, absorbance 480 nm, 0.0001% Triton; P00811;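 note: plate controls were no compound for no effect and no enzyme for full effect; nearly all actives have a fitted effect of over 20% in size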
Target sequence (P00811 whole entry, looked up): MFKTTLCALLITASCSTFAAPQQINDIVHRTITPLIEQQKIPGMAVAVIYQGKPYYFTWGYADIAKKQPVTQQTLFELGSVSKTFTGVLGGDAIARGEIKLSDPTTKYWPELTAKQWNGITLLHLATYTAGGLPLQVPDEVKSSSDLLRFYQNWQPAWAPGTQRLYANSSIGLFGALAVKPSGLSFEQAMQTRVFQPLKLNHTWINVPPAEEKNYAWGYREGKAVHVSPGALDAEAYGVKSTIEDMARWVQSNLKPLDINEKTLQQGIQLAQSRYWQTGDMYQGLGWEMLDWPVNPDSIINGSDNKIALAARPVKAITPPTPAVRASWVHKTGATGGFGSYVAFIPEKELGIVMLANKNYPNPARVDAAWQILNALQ
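20 mM phosphate pH 7.0 + 0.01% (detergent screen) or 0.0001% Triton X-100; 5.3 nM AmpC reagent; cpd preinc 15 min RT; nitrocefin (800 uM stock) to start; A480 q20 s × 4 min; Activity was normalised to no-enzyme and no-compound control wells.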
AmpC detergent – inhibitors of E. coli AmpC beta-lactamase with detergent; P00811; AmpC hydrolysis of nitrocefin, absorbance 480 nm, 0.01% Triton; Potency, µM (highest dose often 114 µM), without a hit: top-dose activity change, negative = inhibition, usual class: inhibitors; hit rate 0.041% among 370,000;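 note: 0% = no-compound wells and -100% = no-enzyme wells; nearly all actives have a fitted effect of over 25% in size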
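AmpC (5.3 nM in the dispensed reagent) in 20 mM phosphate pH 7.0 with 0.01% (detergent screen) or 0.0001% Triton X-100 was preincubated with compounds for 15 min at room temperature. Nitrocefin was then added from an 800 uM solution, and hydrolysis was followed at 480 nm.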
Numbers without * were called inactive; u = inconclusive; x = no result given; [ ] = remark or other dose. Calls come from the whole dose curve; as a rule, active = well fitted curve in the direction sought with a large enough effect; inconclusive = small, poorly fitted or top-dose-only effect, or another doubt; inactive = no such curve, though single readings can be large; an effect the other way counts as inactive or inconclusive. Unless noted, % is set by controls: 0 for no effect and ±100 for the full control effect; potency is the fitted concentration of half-maximal effect.

SMILES	Sm TGR inh	AmpC no deterg	AmpC detergent
CC1(C)Cc2c(c(-c3ccco3)[nH]c(=O)c2C#N)CS1	32µM*	-15%	-14%
COc1ccc(-c2nc(C)c(CCNC(=O)C(=O)Nc3ccccc3F)s2)cc1	1%	x	-9%
O=C(Cn1c(=O)n(-c2ccc(Cl)cc2)c(=O)c2c3c(sc21)CCCCC3)Nc1cccc(Cl)c1	3%	x	19%
COc1ccc(C(=O)N(C)Cc2ccc(C)o2)cc1OC1CCN(C(C)=O)CC1	25µM*	43%	-10%
CC(C)(C)n1nnnc1C(c1ccncc1)N1CCN(c2ccc(O)cc2)CC1 (configuration not stated)	37%	-11%	-11%
C=CCN1C(=O)/C(=C/c2ccc3c(c2)CCCN3CCC)C(=O)NC1=S	8.9µM*	-12%	-2%
COCCCN(C(=S)NC(=O)C(C)(C)C)c1c(N)n(Cc2ccccc2)c(=O)[nH]c1=O	1%	-15%	10%
Cc1c(N=Cc2ccc(O)c(Br)c2)cccc1[N+](=O)[O-]	1%	-16%	-4%
CCOc1ccccc1CNC(=O)c1cc2cc(S(=O)(=O)N3CCCCC3)ccc2n1C	-1%	x	-1%
COc1ccc(N2C(=O)CC(SCC(=O)O)C2=O)cc1 (configuration not stated)	-8%	-8%	-8%
CCOC(=O)COc1ccc(C)cc1C(=O)c1ccn2nc(-c3ccc(Cl)cc3)cc2n1	-8%	x	0%
CCOC(=O)c1c(C)[nH]c(=S)c(C#N)c1-c1ccc(OC)cc1	7%	-51%	u
C#CCOCCOCCOCCNc1nc(N2CCN(C(=O)CCCCCCCCCCNC(=O)[C@H](CCCCN)n3cc(CCO)nn3)CC2)nc(N2CCN(C(=O)CCCCCCCCCCNC(=O)[C@H](CCCCN)n3cc(CCO)nn3)CC2)n1	35µM*	185%	-10%
CCOC(=O)c1c(NC(=O)C(C)OC(=O)C2=COCCO2)sc2c1CCCC2 (configuration not stated)	0%	5%	-9%
CCOc1ccc(-c2nnc(SCC(=O)NCc3ccccc3)nc2-c2ccc(OCC)c(OC)c2)cc1OC	3%	x	4%
COc1ccc(S(=O)(=O)Nc2cccc(-c3ccc(N4CCC(C)CC4)nn3)c2)c(OC)c1	-2%	x	9%
Cc1ccc(-n2c3c(c(=O)[nH]c2=O)C(NS(=O)(=O)c2ccc(C)cc2)(C(F)(F)F)C(=O)N3)cc1 (configuration not stated)	9%	-15%	28%
S=c1[nH]nc(-c2ccco2)n1-c1ccccc1Cl	16%	-10%	-6%
COc1cccc(-c2nc(CS(=O)(=O)CC(=O)NCCc3cc(OC)ccc3OC)c(C)o2)c1	u	73%	3%
CC(=O)N1N=C(c2ccc(C)cc2)CC1c1cn(-c2ccccc2)nc1-c1cccs1 (configuration not stated)	-8%	x	-3%
CCOC(=O)c1c(NC(=O)CSc2cn(CCNC(=O)c3ccc(OC)c(OC)c3)c3ccccc23)sc2c1CCCC2	10%	x	2%
CSc1ncc(Cl)c(C(=O)N(Cc2ccc(C(C)C)cc2)C2CCS(=O)(=O)C2)n1 (configuration not stated)	1%	x	-6%
O=C(NC(=S)Nc1cc(Cl)ccc1N1CCOCC1)c1ccc(-c2cccc(Cl)c2)o1	-17%	-21%	-11%
Cc1ccc(-n2ncc(C(=O)N3CCc4ccccc4C3)c2NC(=O)c2ccco2)cc1C	32µM*	11%	6%
CN(Cc1ccon1)C(=O)CC1C(=O)NCCN1Cc1ccccc1C(F)(F)F (configuration not stated)	u	8%	u
SMILES	Sm TGR inh	AmpC no deterg	AmpC detergent
CC(=O)C1=C(c2ccc(Cl)c(Cl)c2)N(C(C)=O)n2cnnc2S1	10µM*	x	2%
CN(C)S(=O)(=O)N1CCC(n2c(C(F)(F)F)nc3cccnc32)CC1	2%	x	0%
COc1ccc(Br)cc1CNC(=O)c1cc(=O)[nH]c2ccc(S(=O)(=O)N3CCCCC3C)cc12 (configuration not stated)	5%	x	8%
COc1ccc(OC)c(S(=O)(=O)N2CCN(c3ncccn3)CC2)c1	-11%	25%	-3%
CCOc1ccccc1-n1nnnc1SCC(=O)NC(=O)NCc1ccco1	45µM*	-38%	u
Cc1cc(C(=O)COC(=O)c2cc(Cl)c(O)c(Cl)c2)c(C)n1C	50µM*	-10%	2%
CCCC1c2ccc(C)n2CCN1C(=O)Nc1ccc(F)cc1 (configuration not stated)	20µM*	4%	-6%
O=C(CNC(=O)c1ccc(Br)cc1)c1ccccc1	-8%	-14%	-14%
C/C(=N\NC(=O)C1CCCN(S(=O)(=O)c2ccccc2)C1)c1ccccn1 (configuration not stated)	0%	3.2µM*	1%
Clc1ccccc1CN1CCc2nc(N3CCN(c4ncccn4)CC3)ncc2C1	8%	x	0%
CCCCCCCCCCCCCCCC(=O)NCCc1c[nH]c2ccccc12	1%	-15%	6%
Cc1cccc2cc(CN(CC3CCCO3)C(=O)c3ccco3)c(=O)[nH]c12 (configuration not stated)	35µM*	-6%	-1%
O=C1c2[nH]nc(-c3ccccc3O)c2C(c2ccccc2F)N1Cc1ccncc1 (configuration not stated)	0%	x	20%
Cc1ccc(NC(=O)C(Cc2ccccc2)n2cccc2)cc1C (configuration not stated)	0%	x	3%
O=C(CSc1ncnc2c1oc1ccccc12)Nc1nc2ccccc2s1	-3%	0.79µM*	u
CCc1cccc(NC(=O)Cn2cc(C(=O)c3ccncc3)c(=O)c3cc(C)c(C)cc32)c1	-6%	x	-6%
CC(C)CC1C(C#N)=C(N)OC2=C1C(=O)CC(c1ccccc1)C2 (configuration not stated)	0%	28µM*	u
Cc1nn(-c2ccccc2)c(C)c1/C=N/NC(=O)CSc1nnc(SCc2cccc3ccccc23)s1	1%	2.2µM*	2%
CC(=O)n1cc(N(C(=O)CCl)c2ccccc2)c2ccccc21	0.5µM*	8%	-5%
O=C1NC(=S)N(c2ccc(Cl)cc2)C(=O)/C1=C/N1CCN(C(=O)c2ccco2)CC1	u	-45%	-2%
CCc1nc(N2CCN(C(C)=O)CC2)c2c3c(sc2n1)CC(C(C)(C)C)CC3 (configuration not stated)	0%	13%	u
CC1=Nc2cccc3cccc(c23)N1	40µM*	0%	-8%
Cn1c(=O)c2sccc2n2c(CCC(=O)Nc3ccc(F)cc3)nnc12	1%	x	-1%
Cc1ccccc1NC(=O)CSc1cn(CC(=O)N2CCCCCC2)c2ccccc12	21%	x	17%
CCOC(=O)/C=C(\C)Sc1cc(=O)oc2ccccc12	22µM*	-23%	0%
COc1ccc(C2=NC(C)(C)N(CC(=O)Nc3cccc(C)c3)C2=O)cc1	10%	x	16%
COc1ccc(S(=O)(=O)Nc2ccccc2C(F)(F)F)cc1	-3%	-20%	2%
